# Assay outcomes as filed in PubChem BioAssay.
# KKLEB cytotox – cytotoxicity in KKLEB CF airway cells, primary screen, cytotoxicity control for CF NF-kB inhibitor project, cell-based, uHTS, fluorescence assay plates | KKLEB CF airway cells viability, ATPlite luminescence, overnight; active compounds read low; cells stimulated with P. aeruginosa culture filtrate | activity change (cytotoxicity), % at 5 µM | 360,000 tested, 0.36% active;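 active means corrected activity change at or below -50% at 5 µM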
# Peg3 promoter – Peg3 promoter-driven luciferase inhibitors, primary screen, cell-based, HeLa, luciferase luminescence; HeLa PEG-Prom luciferase reporter, overnight; inhibition, % at 20 µM; 360,000 tested, 1.7% active;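 active means inhibition of at least 50% at 20 µM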
# HIF-2a inh – HIF-2a reporter inhibitors, primary screen, luminescence, 786-0 RCC cells; 786-0 RCC cells HIF-2a reporter, luciferase luminescence, overnight; AID 624352, 2012; inhibition, % at 18.8 µM; 360,000 tested, 0.72% active;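 active means inhibition of the luminescence signal of 40% or more relative to plate controls, in a single-dose primary screen at 18.75 µM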
# TWEAK-Fn14 inh – inhibitors of TWEAK-Fn14 signaling, primary screen, luciferase reporter cells, uHTS | 360,000 tested, 2% active | inhibition, % at 10 µM | TWEAK-stimulated Fn14 reporter cells, luciferase luminescence, 8 h | AID 1159606, 2016; in the data active means inhibition above about 50%
# TROY NFkB inh – inhibitors of TROY-driven NF-kB signaling, primary screen, Q293 LMP1-TROYcd cells, NF-kB luciferase, uHTS; Q293 LMP1-TROYcd NF-kB luciferase reporter, 4 h; inhibition, % at 10 µM; 360,000 tested, 0.98% active; AID 1347056, 2019;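 active means compounds whose plate-normalised and pattern-corrected inhibition of the luciferase reporter signal at the single screening dose is 50% or more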
# CF NFkB block – inhibitors of PAF-induced NF-kB signaling, primary screen, cell-based, GFP fluorescence, uHTS | 360,000 tested, 0.86% active | KKLEB NF-kB-GFP reporter, GFP fluorescence overnight | AID 588850, 2011 | inhibition, % at 5 µM;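 active means at least 50% inhibition at 5 µM, scaled per plate between neutral and stimulator controls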;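 further: PAF is a Pseudomonas aeruginosa culture filtrate used as stimulus; plate controls were PAF-stimulated DMSO wells for no effect and unstimulated DMSO wells for full effect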
# Mdm2 MdmX conf – retested Mdm2-MdmX interaction blockers, confirmation, cell-based, luminescence, single concentration, set 2. AID 504601, 2011. shares compounds with HIF-2a inh. inhibition, % at 8 µM. SaOS-2 split-luciferase Mdm2/MdmX complementation. 740 tested, 99% active;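 active means mean inhibition of the luminescence signal across two replicates at or above 26 percent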
# HIF-2a inh conf – HIF-2a reporter inhibitor retest, confirmation, luminescence, 786-0 RCC cells | HIF-2a luciferase reporter luminescence, overnight | inhibition, % at 18.8 µM | shares compounds with HIF-2a inh | 1,800 tested, 56% active;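 active means mean inhibition across four replicates of at least 40 percent at the single tested concentration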
# HIF-1a cs – HIF-1a luciferase reporter signal reduction – MiaPaCa-2 cells, single concentration, counter-screen for HIF-2a inhibitor project, confirmation; inhibition, % at 18.8 µM; AID 651589, 2012; MiaPaCa-2 HIF-1a luciferase reporter, desferoxamine, overnight; shares compounds with HIF-2a inh; 1,800 tested, 72% active;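 active means mean inhibition of the reporter signal across four replicates at the single tested dose of 50% or more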
# * hit, by the source's call; · = no result shown. Compounds with a hit are over-represented: about 3.9% of the library has one in this group of screens.
SMILES,KKLEB cytotox,Peg3 promoter,HIF-2a inh,TWEAK-Fn14 inh,TROY NFkB inh,CF NFkB block,HIF-2a inh conf,HIF-1a cs,others
CC(=O)C(=Cc1ccc(Cl)cc1)C(=O)c1ccccc1,-23,99*,91*,95*,19,48,92*,105*,
Cn1cccc1/C=C1\SC(=Nc2ccccc2)NC1=O,4,-268,-262,0,-5,12,·,·,
CC(=O)Nc1ccc(NC(=O)CCCSc2nc3ccccc3s2)cc1,-1,-11,2,8,-2,-17,·,·,
CC(=O)Nc1cccc(C(=O)OC(C)C(=O)NCc2ccc3c(c2)OCO3)c1 (stereo unspecified),16,24,4,8,-3,-27,·,·,
Cc1cc(C)c2nc(C)cc(N/N=C/c3ccc(O)cc3)c2c1,-81*,108*,93*,-352,-53,8,·,·,Mdm2 MdmX conf=103*
CCc1nc2ccc(C(=O)Nc3cc(-c4ccccc4)ccc3OC)cn2c1N(CCN(C)C)CC1CC1,-20,98*,82*,-4,-8,-4,9,101*,
O=C1Nc2ccccc2SC1c1ccccc1 (stereo unspecified),2,3,8,18,-1,-15,·,·,
O=C(C=C=Nc1ccccc1)C(=O)N=C=Cc1ccccc1,-20,102*,75*,86*,51*,92*,53*,101*,
CC(=O)OC(C)(C)/C=C/C(=O)[C@](C)(O)C1[C@H](O)C[C@@]2(C)C3CC=C4C(C=C(O[C@@H]5O[C@H](CO)[C@@H](O)[C@H](O)[C@H]5O)C(=O)C4(C)C)[C@]3(C)C(=O)C[C@]12C (stereo partly specified),-68*,57*,46*,-62,-4,74*,-14,3,
CC(C)(C)OC(=O)N1CCC(C(=O)Nc2cccc(C(=O)NCCCCc3ccccc3)c2)CC1,-10,-18,8,-1,43,18,·,·,
OC(CSc1ccccc1)CN1CCN(c2cccc(Cl)c2)CC1 (stereo unspecified),-8,15,-8,21,10,13,·,·,
Cc1ccc(NC(=O)/C=C/c2ccc([N+](=O)[O-])s2)c(C)c1,-29,89*,79*,91*,4,-13,-23,100*,
Cc1ccccc1N1C(=O)CC(N2CCN(C(=O)c3ccco3)CC2)C1=O (stereo unspecified),2,5,4,9,11,4,·,·,
O=C(CC[C@H]1O[C@@H](n2cnc3c(NC(=O)c4ccccc4)ncnc32)[C@H](O)[C@@H]1O)NCc1cccc2ccccc12,4,-8,15,-1,10,-11,·,·,
Cn1c(=O)n(C)c2cc([N+](=O)[O-])c(N3CCN(C(=O)c4cccc(Cl)c4)CC3)cc21,-6,21,25,7,-5,-2,·,·,
O=c1oc2cc(O)c(Cl)cc2c2ccccc12,3,-12,-18,5,-4,-28,·,·,
COc1ccc2oc(=O)c(C(=O)Nc3ccccc3O)cc2c1,-9,-197,-223,43,-13,-29,·,·,
CCOC(=O)c1ccc(-c2ccc(N3C(c4cccc(OC)c4)=Cc4ccc(F)cc4C3CC(C)=O)cc2)cc1F (stereo unspecified),·,·,65*,36,29,·,26,27,
CC(C)(C)c1ccc(-c2noc(CCC(=O)NCC3CCCO3)n2)cc1 (stereo unspecified),-11,-151,80*,26,-4,7,95*,-80,
Nc1ccc(S(=O)(=O)c2ccccc2)nc1,1,11,13,22,-17,13,·,·,
